Screening data: PubChem, National Center for Advancing Translational Sciences (NCATS)
Pf growth 96h: P. falciparum growth inhibition at 96 hours; P. falciparum luciferase reporter growth, 96 h; Potency, µM (series often up to 28.7 µM), inactives show at the top dose activity change, negative = inhibition, actives largely listed as inhibitors; 6.9% of 320,000 active; AID 504834; note: potency is the fitted concentration of half-maximal effect; % is set by controls: 0 for no effect and ±100 for the full control effect
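Erythrocytes infected with luciferase-expressing P. falciparum were dispensed at 2% hematocrit and 0.05% parasitemia (final), then incubated with compounds 96 hours at 37 C in 5% CO2. Luminescence after detection reagent addition reported growth.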
Shiga inhibitor: Shiga toxin inhibition. 9.2% of 290,000 active. inhibition, % at 38.7 µM. AID 2315. Vero cells, Shiga toxin protein synthesis inhibition reporter; in the data active = inhibition mostly above about 28%, no sharp cut-off; inactive = mostly below about 43%; note: 0% is about no effect
HCMV antiviral: inhibitors of human cytomegalovirus | HFF cells, HCMV-luciferase reporter, 72 h; active compounds read low | activity change, negative = inhibition, % at 57.5 µM | 4.5% of 410,000 active; in the data active = activity change below about -60%; inconclusive = no clear call, values can overlap the other calls; inactive = above about -39%; note: % is set by controls: 0 for no effect and ±100 for the full control effect
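Two-dose cell screen: HFF monolayers treated with compounds and infected with luciferase-expressing HCMV at 1 PFU/cell, 72 h at 37C, then lysed for luciferase measurement.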
Pf growth 48h: inhibits P. falciparum growth in the first generation, 48 h; P. falciparum luciferase growth in erythrocytes, 48 h; Potency, µM (doses to about 28.7 µM), without a hit: at the top dose activity change, negative = inhibition, most hits filed as inhibitors; 5.9% of 310,000 active; AID 504832; note: potency is the fitted concentration of half-maximal effect; % is set by controls: 0 for no effect and ±100 for the full control effect
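Luminescence readout; reporter = integrated firefly luciferase in P. falciparum. RBC culture at 2% hematocrit, 0.1% parasitemia final, 37 C/5% CO2; decreased signal taken as growth inhibition.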
HCV inhibitor: inhibitors of hepatitis C virus infection. Potency, µM (highest dose often 41.8 µM), inactives show at the highest dose activity change, negative = inhibition, most hits filed as inhibitors. AID 651820. 3.4% of 340,000 active. Huh7.5.1 HCVcc-Cre infection, luciferase reporter, 44 h; note: potency is the fitted concentration of half-maximal effect; % is set by controls: 0 for no effect and ±100 for the full control effect
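After 44 h co-culture of compound, cells and HCVcc-Cre (~0.5 moi), substrate is added for 15 min at room temperature and luciferase measured over 15 sec. Cells were seeded at 1,000/well and pre-cultured 4 h.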
CHX counter: counter-screen for Shiga toxin inhibitors: cycloheximide protein synthesis inhibition | cell reporter, cycloheximide protein synthesis inhibition counterscreen | max response, % | 12% of 300,000 active; in the data active = max response mostly above about 13%, no sharp cut-off; inactive = mostly below about 14%; note: read at 38.3 µM for the half of the compounds with a filed dose; 0% is about no effect
Numbers without * were called inactive; ! = a repeat was not active; [ ] = another dose, or the depositor's remark. A selection: hits, their analogues and other compounds. The true share with any hit is near 21%. Unless noted, calls come from the whole dose curve; as a rule, active = well fitted inhibition curve with a large enough effect; inconclusive = small, poorly fitted or top-dose-only effect, or another doubt; inactive = no such curve, though single readings can be large or run the other way.

Results for COc1ccc(-c2ccc(NS(=O)(=O)c3ccc(NC(C)=O)cc3)cc2)nn1 ?
HCMV antiviral: 22.9

Results for COC(=O)C1C(=O)C2=C(CC1C)NC(C)=C(C(=O)OC1CCCC1)C2c1ccc(N(C)C)cc1 (stereo not given) ?
Pf growth 96h: -6.9%; Shiga inhibitor: -21.5; HCMV antiviral: 28.4; Pf growth 48h: 5.22µM*; HCV inhibitor: 9.2%; CHX counter: 5.7

What do the screens show for `Cc1cc(C)n(CC(O)COc2c(C)cccc2C)n1` (stereo not given)?
Pf growth 96h: -10.6%; Shiga inhibitor: -14.0; HCMV antiviral: 92.7; Pf growth 48h: inconclusive; HCV inhibitor: 16.3%; CHX counter: -4.6

Results for COc1ccc(Cn2ccnc2SCC(=O)Nc2ccc(C)cc2C)cc1 ?
HCMV antiviral: -15.2

What do the screens show for `COc1ccccc1NC(=O)C12CC3CC(C1)CC(c1ccc(C)cc1)(C3)C2`?
Pf growth 96h: 66.4%; Shiga inhibitor: -1.3; HCMV antiviral: -15.8; Pf growth 48h: 0.657µM*; HCV inhibitor: -18.6%; CHX counter: -4.0

Results for c1ccc(N2CCN(c3nc4cc5c(cc4s3)OCCO5)CC2)cc1 ?
Pf growth 96h: inconclusive; Shiga inhibitor: 95.4*; HCMV antiviral: -16.6; Pf growth 48h: 172.5%; HCV inhibitor: inconclusive; CHX counter: 84.1*

How did Cc1ccn2cc(C(=O)Nc3ccc4c(c3)OCCO4)nc2c1 do in these assays?
Pf growth 96h: -41.1%; Shiga inhibitor: 60.1*; HCMV antiviral: inconclusive; Pf growth 48h: 172.8%; HCV inhibitor: -10.9%; CHX counter: 39.7*

How did Cc1ccc2nc(-c3cccc(Cl)c3)c(Cc3ccsc3)n2c1 do in these assays?
HCMV antiviral: 65.7

How did O=C(CSc1nnnn1C1CC2CCC1C2)Nc1ccnc2ccccc12 (stereo not given) do in these assays?
Pf growth 96h: 28.7%; Shiga inhibitor: 0.2; HCMV antiviral: -75.5*; Pf growth 48h: -10.6%; HCV inhibitor: -15.2%; CHX counter: 6.9

What do the screens show for `CCCC(c1nnnn1CS(=O)(=O)c1ccc(C)cc1)N1CCN(c2ccccc2)CC1` (stereo not given)?
Pf growth 96h: 0.0%; Shiga inhibitor: -9.1; HCMV antiviral: 37.3; Pf growth 48h: 11.7µM*; HCV inhibitor: inconclusive; CHX counter: -2.4

How did COc1cccc(CN(C)C(=O)c2ccc(COc3ccc(Cl)cc3)cc2)c1OC do in these assays?
Pf growth 96h: 5.5%; Shiga inhibitor: 86.8*; HCMV antiviral: 29.7; Pf growth 48h: 37.3%; HCV inhibitor: inconclusive; CHX counter: 67.0*

What do the screens show for `O=C(C1CC1)N1CCc2cc(Br)cc(S(=O)(=O)N3CCN(c4cccc(Cl)c4)CC3)c21`?
HCMV antiviral: -6.2

Results for CCOC(=O)/C(=C\c1ccc(OC)c(OC)c1)C(=O)c1cccnc1 ?
Pf growth 96h: -6.8%; Shiga inhibitor: 1.1; HCMV antiviral: -17.8; Pf growth 48h: -19.5%; HCV inhibitor: 2.7%; CHX counter: 0.3

Results for O=C(NNc1ccc(Cl)cc1)c1cccs1 ?
Pf growth 96h: inconclusive; Shiga inhibitor: -5.7; HCMV antiviral: 58.5; Pf growth 48h: 0.0%; HCV inhibitor: -19.9%; CHX counter: -2.4

How did O=C(CCCn1c(=O)c2cccn2c2ccccc21)Nc1cc(C(F)(F)F)ccc1Cl do in these assays?
HCMV antiviral: 55.9

What do the screens show for `CN(C)/C=C/C(=O)c1ccc(Br)s1`?
Pf growth 96h: -2.9%; Shiga inhibitor: 54.2*; HCMV antiviral: 18.8; Pf growth 48h: 43.3%; HCV inhibitor: -7.2%; CHX counter: 21.0*

Results for COc1ccc2c(c1OC)C(=O)OC2n1c(O)c(N=NC(C)=O)c2ccccc21 (stereo not given) ?
Pf growth 96h: 2.0%; Shiga inhibitor: -4.2; HCMV antiviral: 3.0; Pf growth 48h: 32.2%; HCV inhibitor: 2.6%; CHX counter: -2.9

Results for Cc1cc(SCC(=O)Nc2ccc(O)cc2)n2nc(C)c(-c3ccccc3)c2n1 ?
Pf growth 96h: 2.0%; Shiga inhibitor: 20.6; HCMV antiviral: -61.9*; Pf growth 48h: -3.8%; HCV inhibitor: inconclusive; CHX counter: 1.6

Results for CN(C(=O)c1ccc(NC(=O)Cc2cccc(NC(=O)C3CCCN(C(=O)C4CC4)C3)c2)cc1)C1CCCC1 (stereo not given) ?
Pf growth 96h: inconclusive; HCMV antiviral: 0.8; Pf growth 48h: 14.7µM*; HCV inhibitor: -3.9%

How did NC(=O)CC[C@@H]1NC(=O)[C@H](Cc2ccccc2)NC(=O)[C@H](Cc2ccc(O)cc2)NC(=O)[C@@H](N)CSSC[C@@H](C(=O)N2CCC[C@H]2C(=O)N[C@@H](CCCN=C(N)N)C(=O)NCC(N)=O)NC(=O)[C@H](CC(N)=O)NC1=O do in these assays?
Pf growth 96h: 12µM*!; Shiga inhibitor: -5.2; Pf growth 48h: inconclusive; HCV inhibitor: -11.4%[8.37 µM]; CHX counter: 3.7

Results for CCOc1cc(Br)cc(/C=C2\SC(=Nc3ccccc3)NC2=O)c1O ?
Pf growth 96h: inconclusive; Shiga inhibitor: 22.4; HCMV antiviral: -84.1*; Pf growth 48h: inconclusive; HCV inhibitor: inconclusive; CHX counter: -2.8

What do the screens show for `CC(C)(C(=O)NCc1ccco1)n1cc(NC(=O)c2cncc(Br)c2)cn1`?
HCMV antiviral: 4.9

How did COc1ccc(-c2nnc3n2N=C(c2c(OC)cccc2OC)CS3)cc1OC do in these assays?
Shiga inhibitor: -8.8; CHX counter: -7.1

What do the screens show for `CC(C(=O)OCC(=O)c1ccc(Br)cc1)N1C(=O)C2C3C=CC(C3)C2C1=O` (stereo not given)?
Pf growth 96h: -2.3%; Shiga inhibitor: -5.4; HCMV antiviral: 12.8; Pf growth 48h: 26.7%; HCV inhibitor: -5.0%; CHX counter: -2.7

Results for COc1ccc(NC(=S)NNc2ccc(S(=O)(=O)Nc3ccccc3C(=O)O)cc2[N+](=O)[O-])cc1 ?
Pf growth 96h: -23.7%; Shiga inhibitor: -14.1; HCMV antiviral: -35.8; Pf growth 48h: -11.9%; HCV inhibitor: 23.3%; CHX counter: -3.4

Results for Cc1cc(=O)c2ccccc2n1CC(=O)NCc1ccccc1 ?
Pf growth 96h: 0.0%; Shiga inhibitor: -2.3; HCMV antiviral: -71.1*; Pf growth 48h: -18.2%; HCV inhibitor: inconclusive; CHX counter: -3.5

Results for NNC(=O)Cn1c(-c2ccccc2)cc(=O)n2ncnc12 ?
Pf growth 96h: 3.0%; Shiga inhibitor: -23.6; HCMV antiviral: -23.2; Pf growth 48h: -11.9%; HCV inhibitor: 13.9%; CHX counter: 1.1

What do the screens show for `Cc1cccc(NC(=O)CSc2ncc(-c3ccc(Br)cc3)[nH]2)c1`?
HCMV antiviral: -25.3

Results for CCc1ccccc1Nc1nn2c(=O)c3ccc(C(=O)NCCCOC(C)C)cc3nc2s1 ?
Pf growth 96h: inconclusive; HCMV antiviral: -13.9; Pf growth 48h: 13.1µM*
